The results in this text go back to ChEMBL document CHEMBL1157539, “Thousands of chemical starting points for antimalarial lead identification” (Nature, 2010).

Type in all cases: functional
Assay [1] deals with Plasmodium falciparum. Nature of the assay: GSK_TCMDC: Inhibition of Plasmodium falciparum 3D7 in whole red blood cells, using parasite LDH activity as an index of growth. Test compounds present at 2uM.
In assay [2] the test system is Plasmodium falciparum. Nature of the assay: GSK_TCMDC: Inhibition of Plasmodium falciparum Dd2 in whole red blood cells, using parasite LDH activity as an index of growth. Test compounds present at 2uM.
For the next assay, the system named is HepG2. The experiment in a line: GSK_TCMDC: Percent inhibition of human HepG2 cell line. Test compounds present at 10uM.

Take `COc1ccc2c(c1)c(C1CCN(CCCCNC(=O)c3ccc(-c4ccc(C(F)(F)F)cc4)cc3)CC1)cn2C(C)C`: the Inhibition (usually the relative decrease from the control value, in per cent) is reported as 99% with Plasmodium falciparum [1], 21% in the assay on Plasmodium falciparum [2] and 26% in the assay on HepG2.
Consider `Cc1cccc2nc(-c3ccc(-c4cccc(CNC(C)C)c4)s3)[nH]c12.O=C(O)C(F)(F)F`, for which the Inhibition is recorded as 100% in the assay on Plasmodium falciparum [1], 97% in the assay with Plasmodium falciparum [2] and 12% in the assay on HepG2.
Consider `Cc1cc(N(CCCN(C)C)Cc2cc(F)cc(F)c2)nc(Nc2ccc(Cl)cc2)n1`, for which the Inhibition worked out at 99% with Plasmodium falciparum [1], 97% in the assay on Plasmodium falciparum [2] and 37% in the assay with HepG2.
Turning to `CN(C)c1ccc(CN2CCCCC(NC(=O)c3cc(-c4ccccc4Cl)cs3)C2)cc1.O=C(O)C(F)(F)F` (stereo not drawn), the Inhibition in the assay on Plasmodium falciparum [1] came out at 91%; with Plasmodium falciparum [2], 14%; in the assay on HepG2 it was 10%.
On the same counts, the results for `CN(C)c1ccc(-c2nnc(Sc3ccc(C#N)c([N+](=O)[O-])c3)n2Cc2ccco2)cc1` are 95%, 79% and 3%.
On to `Fc1ccc2[nH]c(-c3cccc(-c4cccc(CNCCN5CCNCC5)c4)c3)nc2c1.O=C(O)C(F)(F)F`, for which the Inhibition in the assay with Plasmodium falciparum [1] came out at 94%; in the assay on Plasmodium falciparum [2] it was 4%; in the assay on HepG2, 18%.
Turning to `COCCn1c(-c2cccc(Cl)c2)nn(-c2ccc([N+](=O)[O-])cc2Cl)c1=S`, the Inhibition worked out at 100% with Plasmodium falciparum [1], 99% in the assay on Plasmodium falciparum [2] and 2% in the assay on HepG2.
Turning to `COc1ccc2[nH]c(C(=O)Nc3ccc4[nH]c(-c5ccccc5)nc4c3)cc2c1.O=C(O)C(F)(F)F`, the Inhibition in the assay with Plasmodium falciparum [1] came out at 96%; in the assay on Plasmodium falciparum [2], 23%; with HepG2 it was 51%.
On to `CCCCc1cc(NC2CCN(C)CC2)nc(Nc2ccccc2)n1`, for which the results for the Inhibition with Plasmodium falciparum [1], in the assay on Plasmodium falciparum [2] and with HepG2 were 100%, 29% and 7%, respectively.
In the case of `O=C1NC(C(=O)Nc2ccccc2)C(c2ccccc2)S1` (stereo not drawn), the Inhibition worked out at 95% in the assay with Plasmodium falciparum [1], 99% with Plasmodium falciparum [2] and 0% in the assay with HepG2.
On the same counts, the results for `O=C(O)C[C@H](NC(=O)c1cc(-c2ccc3c(c2)OCO3)no1)C(=O)O.O=C(O)C[C@H](NC(=O)c1conc1-c1ccc2c(c1)OCO2)C(=O)O` are 98%, 0% and 0%.
`C#CCOc1ccc2ccccc2c1CNCCCCCCNCc1c(OCC#C)ccc2ccccc12.CS(=O)(=O)O`: the Inhibition is 100% in the assay on Plasmodium falciparum [1], 98% in the assay on Plasmodium falciparum [2] and 100% in the assay with HepG2.
`Cc1ccc2nc(N/C(N)=N/C(=O)NC3CCCCC3)nc(C)c2c1`: the Inhibition is listed as 99% with Plasmodium falciparum [1], 94% with Plasmodium falciparum [2] and 8% in the assay on HepG2.
Take `Cc1cccc(CN2CCCN(Cc3ccc(C(=O)Nc4ccc(C)c(F)c4)cc3)CC2)c1.O=C(O)C(F)(F)F`: the Inhibition in the assay on Plasmodium falciparum [1] turned out to be 85%; with Plasmodium falciparum [2], 3%; with HepG2, 47%.
As for `Cc1ccc(Sc2ccc(NC(=O)CN3CCN(C(=O)c4ccco4)CC3)cc2)cc1C`, the Inhibition with Plasmodium falciparum [1] is listed as 92%; in the assay on Plasmodium falciparum [2] it was 84%; in the assay on HepG2, 14%.
Take `Cc1cccc2nc(-c3ccc(-c4cccc(NC(=O)C(C)CN(C)C)c4)s3)[nH]c12` (stereo not drawn): the Inhibition is on record as 92% with Plasmodium falciparum [1], 69% with Plasmodium falciparum [2] and 12% with HepG2.
Consider `CCOc1ccc(-n2nc3c(Cl)nnc(-c4ccccc4)c3c2-c2ccccc2)cc1`, for which the results for the Inhibition in the assay with Plasmodium falciparum [1], in the assay with Plasmodium falciparum [2] and in the assay with HepG2 were 96%, 99% and 0%, respectively.
Regarding `Cc1cc(N[C@@H](Cc2ccccc2)C(=O)NC2CCCC2)nc(NCC2CCCCC2)n1.O=C(O)C(F)(F)F`, the Inhibition was 100% in the assay on Plasmodium falciparum [1], 96% with Plasmodium falciparum [2] and 18% with HepG2.
As for `Fc1ccc2[nH]c(-c3ccc(-c4ccc(CN5CCN(c6cnccn6)CC5)cc4)s3)nc2c1.O=C(O)C(F)(F)F`, the Inhibition in the assay with Plasmodium falciparum [1] came out at 99%; in the assay on Plasmodium falciparum [2], 98%; in the assay with HepG2 it was 45%.
`Oc1cccc(-c2cnc3ccc(NCc4ccc(F)cc4)nn23)c1`: the figures for the Inhibition in the assay with Plasmodium falciparum [1], in the assay with Plasmodium falciparum [2] and in the assay with HepG2 were 91%, 66% and 0%, respectively.
As for `CCOC(=O)[C@H](Cc1cccc2ccccc12)NC(=O)[C@H](CCC(=O)OC(C)(C)C)NC(=O)c1ccc(N(C)Cc2cnc3nc(N)nc(N)c3n2)cc1`, the Inhibition with Plasmodium falciparum [1] came out at 93%; in the assay on Plasmodium falciparum [2], 96%; in the assay on HepG2, 66%.
On the same counts, the results for `COc1ccc2nccc(N3CCC(CCNCc4ccc5c(n4)NC(=O)CO5)CC3)c2c1.Cl` are 100%, 50% and 22%.
Regarding `CCNc1cc(C(=O)N[C@@H](Cc2ccccc2)[C@H](O)CNC23CCC(CC2)CC3)cc(N2CCCCS2(=O)=O)c1.Cl`, the Inhibition in the assay with Plasmodium falciparum [1] is reported as 99%; with Plasmodium falciparum [2], 98%; with HepG2 it was 10%.
Regarding `Cc1cc(C2CCN(CCCCNC(=O)c3ccc(NC(=O)c4ccc(Cl)cc4)cc3)CC2)c(C)cc1OCc1ccncc1.Cl`, the Inhibition in the assay with Plasmodium falciparum [1] is listed as 100%; in the assay on Plasmodium falciparum [2], 92%; with HepG2, 33%.
Take `COc1ccc(CN2CCN(C(=O)c3cccs3)CC2)c(O)c1`: the Inhibition with Plasmodium falciparum [1] is 97%; with Plasmodium falciparum [2], 2%; with HepG2, 7%.
Turning to `Cc1cc(Nc2ccc(Cl)cc2)n2nc(C(F)(F)F)nc2n1`, the Inhibition with Plasmodium falciparum [1] came to 97%; in the assay on Plasmodium falciparum [2] it was 95%; in the assay with HepG2, 5%.
On to `CC(C)(C)Oc1ccc(CC2NC3(C(=O)N(Cc4ccc(C(C)(C)C)cc4)c4ccccc43)C3C(=O)N(c4ccc(Br)cc4)C(=O)C23)cc1` (stereo not drawn), for which the Inhibition is 94% in the assay with Plasmodium falciparum [1], 94% in the assay on Plasmodium falciparum [2] and 24% in the assay with HepG2.
With `COc1ccc(Cn2ncc3c4c(N)nc(N)nc4ccc32)cc1OC`, the Inhibition is 94% in the assay on Plasmodium falciparum [1], 95% with Plasmodium falciparum [2] and 68% in the assay on HepG2.
Consider `CCN1CCN(c2cc(C)c3cc(NC(=O)c4ccc(OC)c(OC)c4)ccc3n2)CC1`, for which the Inhibition in the assay on Plasmodium falciparum [1] was found to be 90%; in the assay with Plasmodium falciparum [2] it was 23%; with HepG2, 28%.
In the case of `CC(=O)N1N=C(c2ccccc2)Sc2c1nc(-c1ccc(Cl)cc1)n2C(C)=O`, the Inhibition was 94% with Plasmodium falciparum [1], 18% in the assay on Plasmodium falciparum [2] and 0% with HepG2.
Take `CN1CCN(c2ccc(Nc3nc(N)c4ccn(C5CCC5)c4n3)cc2)CC1.O=C(O)C(F)(F)F`: the Inhibition in the assay with Plasmodium falciparum [1] was 93%; with Plasmodium falciparum [2], 47%; in the assay with HepG2, 0%.
In the case of `CNCCCn1c(N(C)C)nc2cc(-n3cnc4cc(-c5ccc(Cl)cc5)sc4c3=O)ccc21.O=C(O)C(F)(F)F`, the Inhibition is listed as 86% in the assay with Plasmodium falciparum [1], 27% in the assay on Plasmodium falciparum [2] and 39% in the assay on HepG2.
Taken in the same sequence, the figures for `O[C@H]1[C@H](OCc2ccc(-c3ccccc3)cc2)CC[C@@H]1N1CCCCC1` were 96%, 100% and 9%.
Take `CCOC(=O)c1nc(-c2cc(Cl)nc(Cl)c2)[nH]c1NC(=S)NCc1ccc(NS(C)(=O)=O)cc1`: the Inhibition with Plasmodium falciparum [1] amounted to 100%; with Plasmodium falciparum [2] it was 98%; in the assay with HepG2, 0%.
On the same counts, the results for `Cc1cc(N[C@@H](Cc2ccccc2)C(=O)NCc2cccs2)nc(NCC2CCCCC2)n1.O=C(O)C(F)(F)F` are 100%, 92% and 0%.
For the compound `C=CCOc1ccc(-c2c(C)[nH]c(C)c(Br)c2=O)cc1`, the Inhibition in the assay on Plasmodium falciparum [1] was 98%; in the assay with Plasmodium falciparum [2] it was 96%; with HepG2 it was 5%.
As for `Cc1noc(C)c1-c1cccc(CNCc2ccc(-c3cccc(-c4nc5ccccc5[nH]4)c3)cc2)c1.O=C(O)C(F)(F)F`, the Inhibition in the assay on Plasmodium falciparum [1] is 100%; in the assay with Plasmodium falciparum [2], 57%; in the assay on HepG2 it was 50%.
`CCOc1cc(N)c2nc3ccc([N+](=O)[O-])cc3cc2c1`: the Inhibition with Plasmodium falciparum [1] was determined as 100%; with Plasmodium falciparum [2] it was 78%; with HepG2, 73%.
Turning to `CCOC(=O)c1ccc(OCCOc2ccccc2)cc1`, the Inhibition with Plasmodium falciparum [1] is listed as 99%; with Plasmodium falciparum [2] it was 0%; in the assay on HepG2 it was 63%.
As to `COc1ccc(-c2cccc(NC(=O)c3cccc(Cl)c3)c2)cc1CN1CCCC1.O=C(O)C(F)(F)F`, the Inhibition in the assay with Plasmodium falciparum [1] stood at 99%; in the assay with Plasmodium falciparum [2], 66%; with HepG2, 45%.
With `CC(C)CNCc1ccc(-c2ccc(CN(CCCN3CCN(C)CC3)C(=O)/C=C/c3ccccc3)cc2)cc1.O=C(O)C(F)(F)F`, the Inhibition worked out at 99% with Plasmodium falciparum [1], 93% in the assay on Plasmodium falciparum [2] and 57% with HepG2.
